Pf Dd2 inh = P. falciparum Dd2 growth inhibitors, primary screen, SYBR Green fluorescence, single dose replicates | activity change, % at 10 µM | 72 h; active compounds read low | 94,000 compounds, 2.3% hits; in the data active means activity change below about -80%; inconclusive means no clear call, values can overlap the other calls
T cruzi growth-1 = T. cruzi intracellular proliferation inhibitors, primary screen, cell-based, beta-gal Tulahuen parasites, NIH3T3 host, luminescence | inhibition, % at 8.34 µM | 77,000 compounds, 5.9% hits | T. cruzi beta-gal in NIH3T3, GalScreen luminescence, 90 h;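 active means mean inhibition above about 93%, with at least 55% of replicates each passing it, limit read from the data, passing the limit was not always enough; inconclusive means only one of those two conditions holds; inactive means neither condition holds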
C diff growth = C. difficile growth inhibitors, primary screen, HTS; Clostridium difficile clinical isolate growth, OD600, 24 h; active compounds read low; growth activity, negative = inhibition, % at 16 µg/mL (by protocol); 86,000 compounds, 0.25% hits;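 active means mean growth activity at or below -80% and every replicate also at or below -80%; inconclusive means mean at or below -80% but some replicate above -80%; inactive means mean growth activity above -80%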;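 further: 0% = DMSO wells and -100% = levofloxacin 16 µg/mL wells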
T cruzi growth-2 = T. cruzi intracellular proliferation inhibitors, confirmation, cell-based, NIH3T3 host, beta-gal parasite, luminescence, cherry-pick; inhibition, % at 8.35 µM; 5,600 compounds, 72% hits; AID 651739, 2012; shares compounds with T cruzi growth-1; T. cruzi beta-gal in NIH3T3, GalScreen luminescence, 90 h;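 active means mean replicate inhibition above about 95% and at least 55% of replicates individually reaching it, limit read from the data; inconclusive means only one of the two criteria is met; inactive means neither criterion is met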
T cruzi growth-3 = inhibitors of intracellular T. cruzi replication, confirmation, NIH3T3 host cells, beta-gal parasites, cherry-pick, set 2; shares compounds with T cruzi growth-1; T. cruzi beta-gal in NIH3T3, GalScreen luminescence, 90 h; inhibition, % at 2.09 µM; 5,600 compounds, 21% hits; AID 651740, 2012;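 active means mean inhibition above about 95%, with at least 55% of replicates also reaching it, limit read from the data; inconclusive means meets just one of the two conditions; inactive means meets neither condition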;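 further: plate controls were neutral control median for no effect and positive control median for full effect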
3T3 cytotox = cytotoxicity in mouse NIH/3T3 fibroblasts, confirmation, cytotoxicity control for T. cruzi proliferation inhibitor project, cell-based, cherry-pick, single point; shares compounds with T cruzi growth-1; NIH/3T3 viability, CellTiter-Glo ATP luminescence, 90 h; cytotoxicity (signal decrease), % at 8.35 µM; 5,600 compounds, 14% hits;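 active means mean signal decrease across replicates above about 35% based on untreated-well scatter, with enough replicates individually passing, limit read from the data; inconclusive means no rule stated though some were filed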;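 further: 0% = median of neutral control wells and 100% = median of positive control wells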
NIH3T3 tox 2 = NIH/3T3 fibroblast cytotoxicity, confirmation, cytotoxicity control, cell-based, cherry-pick, single point, set 2; shares compounds with T cruzi growth-1; NIH/3T3 viability, CellTiter-Glo ATP luminescence, 90 h; inhibition, % at 24.9 µM; 5,600 compounds, 56% hits;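 active means mean loss of cell viability signal at or above a set limit, and enough replicates individually reaching it; inconclusive means meets only the mean limit or only the replicate share; inactive means meets neither condition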;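 further: 0% = median of neutral control wells and 100% = median of positive control wells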
* marks the source's active call; other numbers are inactive results; ? = inconclusive; · = no result shown. In the library only some 6.8% were active in any assay of this set; here they are far more common.

SMILES	Pf Dd2 inh	T cruzi growth-1	C diff growth	T cruzi growth-2	T cruzi growth-3	3T3 cytotox	NIH3T3 tox 2
C[C@H]1CN([C@@H](C)CO)C(=O)Cc2cc(NS(=O)(=O)c3ccc(F)cc3)ccc2O[C@H]1CN(C)S(=O)(=O)c1ccc(F)cc1	-19.4	21.0	10.7	·	·	·	·
C[C@H](CO)N1C[C@H](C)[C@H](CN(C)Cc2ccccc2)Oc2ncc(C#CC3(O)CCCC3)cc2C1=O	-4.4	101.7*	-0.9	45.8	41.9	9.5	18.6
C/C=C/c1ccc([C@H]2[C@@H](CO)N(c3ncc(CC)s3)[C@H]2C#N)cc1	47.5	97.8*	2.0	33.2	8.3	-9.3	23.2
N#C[C@@H]1[C@@H](c2ccc(C#CC3CCCC3)cc2)[C@@H](CO)N1S(=O)(=O)c1ccccc1	-30.2	98.6*	0.9	101.6*	?	45.8*	102.1*
C[C@@H]1CN([C@H](C)CO)C(=O)Cc2cc(NC(=O)Nc3ccc(F)cc3)ccc2O[C@H]1CN(C)Cc1ccc(C(F)(F)F)cc1	2.6	13.9	69.0	·	·	·	·
N#C[C@H]1[C@@H](c2ccc(C#CC3CCCC3)cc2)[C@H](CO)N1S(=O)(=O)c1ccccc1	-46.4	88.4	-0.9	·	·	·	·
CC(C)c1cn([C@H]2C[C@@H]3O[C@H](CO)CC[C@@H]3O[C@@H]2CCc2ccc(C#CC3(O)CCCC3)cc2)nn1	?	·	1.7	·	·	·	·
CC(C)CC#Cc1ccc([C@H]2[C@H](CO)N3CCCCN(C(=O)NC4CCCC4)C[C@@H]23)cc1	-34.7	112.8*	-7.6	93.1	86.7	43.1*	103.3*
COc1cccc(S(=O)(=O)N2CC[C@@H]3[C@@H](CO)Nc4ccc(Br)cc4[C@@H]32)c1	18.9	19.1	7.9	·	·	·	·
C[C@@H]1CN([C@H](C)CO)C(=O)c2cc(NC(=O)Nc3ccc(C(F)(F)F)cc3)ccc2O[C@@H](C)CCCCO[C@H]1CN(C)Cc1ccc2c(c1)OCO2	-57.0	?	-100.2*	?	103.5*	21.7	104.1*
C[C@H]1CCCCO[C@H](CN(C)Cc2ccc3c(c2)OCO3)[C@@H](C)CN([C@@H](C)CO)C(=O)c2cc(NC(=O)Nc3ccc(C(F)(F)F)cc3)ccc2O1	-29.4	?	-66.9	86.9	106.3*	91.2*	102.8*
C[C@@H]1CN([C@H](C)CO)S(=O)(=O)c2ccc(-c3cccc(C#N)c3)cc2O[C@H]1CN(C)C(=O)Nc1ccccc1F	-51.6	87.8	-0.4	·	·	·	·
COc1ccccc1-c1ccc2c(c1)[C@H]1[C@H](CCN1C(=O)C1CCC1)[C@@H](CO)N2	6.7	·	16.4	·	·	·	·
CCNC(=O)C[C@H]1CC[C@H]2[C@H](COc3ccc(NC(=O)Nc4ccccc4Cl)cc3C(=O)N2C)O1	2.2	4.5	4.4	·	·	·	·
COCC(=O)N1C[C@@H](C)[C@@H](OC)CN(C)C(=O)c2ccc(NC(=O)c3cc(C)on3)cc2OC[C@H]1C	-3.4	-5.8	·	·	·	·	·
CCCC#Cc1ccc2c(c1)O[C@H](CN(C)S(=O)(=O)c1cccc(F)c1)[C@H](C)CN([C@@H](C)CO)S2(=O)=O	-67.7	123.8*	10.6	96.2*	98.9*	42.6*	76.2*
C[C@H](CO)N1C[C@H](C)[C@@H](CN(C)C(=O)Nc2ccccc2)Oc2cc(C#Cc3ccccc3)ccc2S1(=O)=O	-39.9	118.3*	21.1	105.3*	67.7	-9.5	-8.6
Cc1ccc(S(=O)(=O)N(C)C[C@H]2Oc3cc(-c4cccc(F)c4)ccc3S(=O)(=O)N([C@H](C)CO)C[C@H]2C)cc1	-6.7	120.7*	8.4	101.8*	94.4	23.7	43.0*
CN(C)CC#Cc1cccc(-c2nc(C(=O)NCc3ccc4c(c3)OCO4)cc3c2[C@@H](CCO)N(S(=O)C(C)(C)C)C3)c1 (stereo partly drawn)	·	112.2*	3.0	110.2*	108.3*	5.8	21.1
COc1ccc(NC(=O)N(C)C[C@@H]2OCCCC[C@H](C)Oc3ccc(NC(=O)c4ccccc4)cc3C(=O)N([C@H](C)CO)C[C@@H]2C)cc1	?	42.5	0.9	·	·	·	·
O=C(c1ccncc1)N1CC2(C1)[C@@H](c1ccccc1)[C@H](CO)N2C(=O)CC1CC1	-1.0	·	6.9	·	·	·	·
O=C(c1cccc(F)c1)N1CCCCN2[C@H](C1)[C@@H](c1ccc(-c3ccncc3)cc1)[C@@H]2CO	-6.7	85.5	-3.0	·	·	·	·
CO[C@H]1CN(C)C(=O)c2ccc(NC(=O)C3CCC3)cc2OC[C@@H](C)N(CC2CCCCC2)C[C@@H]1C	-65.7	?	·	107.0*	23.5	-12.3	103.3*
C[C@H]1CN([C@@H](C)CO)C(=O)Cc2cc(NC(=O)Nc3ccccc3)ccc2O[C@H]1CN(C)CC1CC1	-75.1	33.7	-5.5	·	·	·	·
C[C@@H]1CCCCO[C@H](CN(C)Cc2ccccc2)[C@H](C)CN([C@@H](C)CO)C(=O)c2cc(NS(C)(=O)=O)ccc2O1	-31.4	56.5	2.0	·	·	·	·
SMILES	Pf Dd2 inh	T cruzi growth-1	C diff growth	T cruzi growth-2	T cruzi growth-3	3T3 cytotox	NIH3T3 tox 2
COCC(=O)N1[C@H](C#N)[C@H](c2ccc(C#CCC3CCCC3)cc2)[C@@H]1CO	-38.2	92.5	6.9	·	·	·	·
O=C(NC1CCCCC1)N1CC2(C1)[C@H](c1ccccc1)[C@@H](CO)N2CC1CC1	17.8	·	49.8	·	·	·	·
C[C@@H]1CCCCO[C@@H](CN(C)Cc2ccccc2)[C@@H](C)CN([C@@H](C)CO)C(=O)c2cc(NC(=O)c3ccncc3)ccc2O1	-14.0	78.2	-2.1	·	·	·	·
C[C@H]1CN([C@@H](C)CO)S(=O)(=O)c2ccc(C#CCN(C)C)cc2O[C@H]1CN(C)Cc1ccc(F)cc1	-67.3	39.2	-0.3	·	·	·	·
COCC#Cc1ccc2c(c1)O[C@H](CN(C)S(=O)(=O)c1cccc(F)c1)[C@@H](C)CN([C@H](C)CO)S2(=O)=O	-70.4	?	10.5	70.3	10.2	20.2	68.9*
Cc1noc(C)c1NC(=O)Nc1ccc2c(c1)C(=O)N([C@@H](C)CO)C[C@@H](C)[C@H](CN(C)C(=O)Nc1c(C)noc1C)O2	16.7	27.1	-3.5	·	·	·	·
C[C@H](CO)N1C[C@H](C)[C@H](CN(C)C(=O)C2CC2)Oc2ncc(C#CC3CCCC3)cc2C1=O	25.3	69.9	-2.1	·	·	·	·

High-throughput results: PubChem BioAssay, Broad Institute
